PubChem BioAssay AID977607 (Broad Institute, 2014)
Out of some 1,500 compounds screened, about 460 (31%) were called active. About 1% were inconclusive and are not listed.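 The calls were made as follows: active = curve reaches 40% activation over neutral controls at an AC40 no higher than the top valid tested concentration; inconclusive = no clear call, values can overlap the other calls; inactive = signal moving opposite to the expected increase, and the rest.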 A selection follows. Entries with a potency or affinity are not part of this list.

assay: GLuc-reported insulin release enhancers, glucose-stimulated beta cells – cell-based, INS-1E, Gaussia luciferase, luminescence, cherry-pick, set 2, dose response (AID 977607); conditions: INS-1E GLuc insulin secretion reporter, 2-3 h, hits give high values; at 35 µM, 100% = signal doubled over neutral wells unless noted;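 also: 0% = median of the plate neutral control wells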

Max activation, inactive:
Cc1nc2ccccc2c2oc(C(=O)N3CCCC(C)C3)cc12 (stereo unspecified) -8.46% [at 11 µM, 100% = signal doubled over neutral wells]
COc1ccc(CCNC(=O)Cc2ccc3c(c2)OCO3)cc1OC -22.4% [at 0.42 µM, 100% = signal doubled over neutral wells]
CCOC(=O)Cc1csc(NC(=O)c2ccc(OC)c(OC)c2)n1 24.7%
Cc1c(C(=O)N(C)CCc2cnn(C)c2)oc2c(F)cccc12 -14.1% [at 3.8 µM, 100% = signal doubled over neutral wells]
CC(=O)Nc1ccc(S(=O)(=O)Nc2ccc3c(c2)n(C)c(=O)n3C)c(C)c1 -23.1%
CCCCn1c(=O)n(C)c(=O)c2c3c(sc21)COC(C)(C)C3 -17% [at 0.015 µM, 100% = signal doubled over neutral wells]
O=C(NCc1cccnc1)c1cccc(S(=O)(=O)NCc2ccccc2)c1 -24% [at 0.0016 µM, 100% = signal doubled over neutral wells]
COc1ccc(C(=O)Nc2ccccc2C(=O)NCc2cccnc2)cc1OC 42.3% [at 0.42 µM, 100% = signal doubled over neutral wells]
c1ccc(CCN2CCN=C2Nc2ccccc2)cc1 -31.5% [at 0.42 µM, 100% = signal doubled over neutral wells]
CN(C)C=NC(=O)c1ccc(N2CCN(c3ncc(C(F)(F)F)cc3Cl)CC2)cc1 -20.4% [at 11 µM, 100% = signal doubled over neutral wells]
CN(C)c1nc(=NCc2cccs2)ss1 -34.9% [at 11 µM, 100% = signal doubled over neutral wells]
CNC(=O)C1CC(=O)N(c2ccc(OCC(=O)Nc3ccccc3)cc2)C1 (stereo unspecified) -14.9% [at 0.135 µM, 100% = signal doubled over neutral wells]
CCCc1cc(=O)oc2cc(OCC(=O)NC3CCN(Cc4ccccc4)CC3)ccc12 -23.5%
COc1cc2[nH]c3c(Cl)ncnc3c2cc1OC -29.3% [at 3.8 µM, 100% = signal doubled over neutral wells]
CCCn1c(=O)c(C(=O)NCc2ccccc2)c(O)c2ccccc21 -28%
O=C(CCc1nc2ccccc2c(=O)[nH]1)NNC(=O)c1cccc(Cl)c1 -14.7% [at 0.015 µM, 100% = signal doubled over neutral wells]
